Measured values published in PubChem BioAssay (NCATS).
Results filed as inconclusive are left out. The source made the active and inactive calls. Calls follow the shape of the dose curve; as a rule, active = well fitted inhibition curve with a large enough effect; inconclusive = small, poorly fitted or top-dose-only effect; inactive = flat fitted curve, though single readings scatter.

Key:
PAD = assay: qHTS profiling for inhibitors of Plasmodium falciparum proliferation (AID 504749); also: potency is read from the fitted curve at half-maximal effect; conditions: P. falciparum in erythrocytes, SYBR Green DNA, 72 h; series mostly up to 28.7 µM
Outline: (§1)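 Infected RBCs, 0.3% parasitemia/2.5% Hct final; cpd 72 h, 37 C, 5% CO2; lysis buffer with saponin/triton/SYBR Green I, o/n RT dark; FI 485/535; norm. to artemisinin (0.29 uM) and DMSO.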

PC15 = assay: as above; conditions: P. falciparum in erythrocytes, SYBR Green DNA, 72 h; series mostly up to 28.7 µM
Outline: as §1

PC26 = assay: as above; conditions: P. falciparum in erythrocytes, SYBR Green DNA, 72 h; series mostly up to 28.7 µM
Outline: as §1

PC49 = assay: as above; conditions: P. falciparum in erythrocytes, SYBR Green DNA, 72 h; series mostly up to 28.7 µM
Outline: as §1

SC27B = assay: as above; conditions: P. falciparum in erythrocytes, SYBR Green DNA, 72 h; series mostly up to 28.7 µM
Outline: as §1

TAB109 = assay: as above; conditions: P. falciparum in erythrocytes, SYBR Green DNA, 72 h; series mostly up to 28.7 µM
Outline: as §1

TAB113 = assay: as above; conditions: P. falciparum in erythrocytes, SYBR Green DNA, 72 h; series mostly up to 28.7 µM
Outline: as §1

TAB165 = assay: as above; conditions: P. falciparum in erythrocytes, SYBR Green DNA, 72 h; series mostly up to 28.7 µM
Outline: as §1

W2 = assay: as above; conditions: P. falciparum in erythrocytes, SYBR Green DNA, 72 h; series mostly up to 28.7 µM
Outline: as §1

CRL-7250 = normal cell line; assay: Cytotoxic Profiling of Annotated Libraries Using Quantitative High-Throughput Screening (AID 1296008); conditions: Five cell lines viability, CellTiter-Glo ATP luminescence, 48-72 h; stronger effect = lower value; as to max response: % is scaled to controls: 0 for no effect and ±100 for the full control effect
Outline: (§2)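 Cytotoxicity was measured as CellTiter-Glo ATP luminescence, read after 10 min at room temperature. Compound treatment of the cells lasted 48 or 72 hr at 37 degrees Celsius in a qHTS format.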

HEK293 = assay: as above; conditions: Five cell lines viability, CellTiter-Glo ATP luminescence, 48-72 h; stronger effect = lower value
Outline: as §2

HaCat [1] = assay: as above; conditions: Five cell lines viability, CellTiter-Glo ATP luminescence, 48-72 h; stronger effect = lower value
Outline: as §2

KB-3-1 = assay: as above; conditions: Five cell lines viability, CellTiter-Glo ATP luminescence, 48-72 h, stronger effect = lower value
Outline: as §2

NIH3T3 = assay: as above; conditions: Five cell lines viability, CellTiter-Glo ATP luminescence, 48-72 h; stronger effect = lower value
Outline: as §2

HACAT [2] = assay: qHTS assay to identify novel small-molecules to repurpose for Merkel cell carcinoma treatment (AID 1296009); conditions: MCC and control cell lines, CellTiter-Glo viability, 72 h; at 44.8 µM (top of the series) unless noted; as to activity change, negative = cytotoxicity: % is scaled to controls: 0 for no effect and ±100 for the full control effect
Outline: (§3)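 72 hr, 37 degree celsius; NPC 8-pt / MIPE 11-pt dose response; compound pinned in DMSO; CellTiter-Glo, 10 min RT, luminescence; normalized to no-cell and DMSO controls.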

MCC-13 = assay: as above; conditions: MCC and control cell lines, CellTiter-Glo viability, 72 h; series mostly up to 46 µM
Outline: as §3

MKL-1 = assay: as above; conditions: MCC and control cell lines, CellTiter-Glo viability, 72 h; series mostly up to 46 µM
Outline: as §3

MKL-2 = assay: as above; conditions: MCC and control cell lines, CellTiter-Glo viability, 72 h; series mostly up to 46 µM
Outline: as §3

MCC-26 = assay: as above; conditions: MCC and control cell lines, CellTiter-Glo viability, 72 h; series mostly up to 46 µM
Outline: as §3

HEK293T = assay: as above; conditions: MCC and control cell lines, CellTiter-Glo viability, 72 h; at 44.8 µM (top of the series) unless noted
Outline: as §3
Also: nearly all actives have a fitted effect of over 60% in size.

O=C(O)COC(=O)Cc1ccccc1Nc1c(Cl)cccc1Cl
inactive: Potency (PAD) | Potency (PC15) | Potency (PC26) | Potency (PC49) | Potency (SC27B) | Potency (TAB109) | Potency (TAB113) | Potency (TAB165) | Potency (W2) | outcome (CRL-7250) | max response (HEK293) -1.3% | outcome (HaCat [1]) | max response (KB-3-1) 5.03% | max response (NIH3T3) 1.68% | outcome (HACAT [2]) | outcome (MCC-13) | outcome (MKL-1) | outcome (MKL-2)

Cn1c(=O)c2c(ncn2CCO)n(C)c1=O
inactive: Potency (PAD) | Potency (PC15) | Potency (PC26) | Potency (PC49) | Potency (SC27B) | Potency (TAB109) | Potency (TAB113) | Potency (TAB165) | Potency (W2) | max response (CRL-7250) -4.29% | max response (HEK293) -4.8% | outcome (HaCat [1]) | max response (KB-3-1) -5.28% | max response (NIH3T3) -3.21% | outcome (HACAT [2]) | outcome (MCC-13) | outcome (MCC-26) | outcome (MKL-1) | outcome (MKL-2)

Cc1cc(-n2nc3ccc(Cl)cc3n2)c(O)c(C(C)(C)C)c1
inactive: Potency (PC15) | Potency (PC26) | Potency (PC49) | Potency (SC27B) | Potency (W2) | max response (CRL-7250) -3.44% | max response (HEK293) 4.97% | outcome (HaCat [1]) | max response (KB-3-1) 6.34% | max response (NIH3T3) 3.2% | outcome (HACAT [2]) | outcome (MCC-13) | outcome (MKL-1) | outcome (MKL-2)

CN1CCN(C(=O)C2CCCCC2)CC1
inactive: Potency (PAD) | Potency (PC15) | Potency (PC26) | Potency (PC49) | Potency (SC27B) | Potency (TAB109) | Potency (TAB113) | Potency (TAB165) | Potency (W2) | outcome (CRL-7250) | max response (HEK293) -2.32% | outcome (HaCat [1]) | max response (KB-3-1) -4.36% | max response (NIH3T3) -7.73% | outcome (HACAT [2]) | outcome (MCC-13) | outcome (MCC-26) | outcome (MKL-1) | outcome (MKL-2)

Cc1cc(OI)c(C(C)C)cc1-c1cc(C(C)C)c(OI)cc1C
inactive: outcome (CRL-7250) | max response (HEK293) 2.3% | outcome (HaCat [1]) | max response (KB-3-1) 12.2% | max response (NIH3T3) -2.54% | outcome (HACAT [2]) | outcome (MCC-13) | outcome (MCC-26) | outcome (MKL-1) | outcome (MKL-2)
active: Potency (PC15) 11.2 µM | Potency (TAB113) 10 µM | Potency (W2) 6.01 µM

CCS(=O)(=O)CCn1c([N+](=O)[O-])cnc1C
inactive: Potency (PAD) | Potency (PC15) | Potency (PC26) | Potency (PC49) | Potency (SC27B) | Potency (TAB109) | Potency (TAB113) | Potency (TAB165) | Potency (W2) | outcome (CRL-7250) | max response (HEK293) 1.79% | outcome (HaCat [1]) | max response (KB-3-1) -0.735% | max response (NIH3T3) -2.73% | outcome (HACAT [2]) | outcome (MCC-13) | outcome (MKL-1) | outcome (MKL-2)

NC(N)=NCCN1CCCCCCC1
inactive: Potency (PAD) | Potency (PC15) | Potency (PC26) | Potency (PC49) | Potency (SC27B) | Potency (TAB109) | Potency (TAB113) | Potency (TAB165) | Potency (W2) | max response (CRL-7250) -19.7% | max response (HEK293) 0.733% | outcome (HaCat [1]) | max response (KB-3-1) 18.1% | max response (NIH3T3) 4.36% | outcome (HACAT [2]) inactive [at 0.588 µM] | activity change, negative = cytotoxicity (MCC-13) 12.6% [at 0.597 µM] | activity change, negative = cytotoxicity (MCC-26) 12.5% [at 0.597 µM] | activity change, negative = cytotoxicity (MKL-1) 13.2% [at 0.597 µM] | activity change, negative = cytotoxicity (MKL-2) 3.8% [at 0.597 µM]

CC(=O)N[C@@H](Cc1ccc(O)cc1)C(=O)O
inactive: Potency (PAD) | Potency (PC15) | Potency (PC26) | Potency (PC49) | Potency (SC27B) | Potency (TAB109) | Potency (TAB113) | Potency (TAB165) | max response (CRL-7250) -1.56% | max response (HEK293) -2.21% | outcome (HaCat [1]) | max response (KB-3-1) -4.16% | max response (NIH3T3) -2.52% | outcome (HACAT [2]) | outcome (MCC-13) | outcome (MKL-1) | outcome (MKL-2)

Cc1ccc(S(=O)(=O)NC(=O)NC2CCCCCCC2)cc1
inactive: Potency (PAD) | Potency (PC15) | Potency (PC26) | Potency (PC49) | Potency (SC27B) | Potency (TAB109) | Potency (TAB113) | Potency (TAB165) | Potency (W2) | max response (CRL-7250) -5.06% | max response (HEK293) 4.09% | outcome (HaCat [1]) | max response (KB-3-1) 0.148% | max response (NIH3T3) 3.55% | outcome (HACAT [2]) | outcome (MCC-13) | outcome (MCC-26) | outcome (MKL-1) | outcome (MKL-2)

CC(=O)OC[C@H]1O[C@@](COC(C)=O)(O[C@H]2O[C@H](COC(C)=O)[C@@H](OC(C)=O)[C@H](OC(C)=O)[C@H]2OC(C)=O)[C@@H](OC(C)=O)[C@@H]1OC(C)=O
inactive: Potency (PC15) | Potency (PC26) | Potency (PC49) | Potency (W2) | max response (CRL-7250) 4.32% | max response (HEK293) -4.41% | outcome (HaCat [1]) | max response (KB-3-1) 2.32% | max response (NIH3T3) 2.21% | outcome (HACAT [2]) | outcome (MCC-13) | outcome (MCC-26) | outcome (MKL-1) | outcome (MKL-2)

CCCNC(C)(C)COC(=O)c1ccccc1
inactive: Potency (PAD) | Potency (PC15) | Potency (PC49) | Potency (SC27B) | Potency (TAB109) | Potency (TAB113) | Potency (TAB165) | max response (CRL-7250) -0.75% | max response (HEK293) 3.12% | outcome (HaCat [1]) | max response (KB-3-1) 0.448% | max response (NIH3T3) 4.95% | outcome (HACAT [2]) | outcome (MCC-13) | outcome (MKL-1) | outcome (MKL-2)

COc1ccc(Cc2cnc(N)nc2N)cc1OC
inactive: Potency (PAD) | Potency (PC15) | Potency (PC26) | Potency (PC49) | Potency (SC27B) | Potency (TAB109) | Potency (TAB113) | Potency (TAB165) | Potency (W2) | max response (CRL-7250) -8.49% | max response (HEK293) 2.64% | outcome (HaCat [1]) | max response (KB-3-1) -1.92% | max response (NIH3T3) -0.487% | outcome (HACAT [2]) | outcome (MCC-13) | outcome (MCC-26) | outcome (MKL-1) | outcome (MKL-2)

O=C1c2ccccc2C(=O)C1c1ccc(Br)cc1
active: Potency (TAB113) 8.91 µM | Potency (W2) 4.78 µM
inactive: Potency (PC15) | Potency (PC49) | Potency (SC27B) | max response (CRL-7250) -1.25% | max response (HEK293) -0.633% | outcome (HaCat [1]) | max response (KB-3-1) -16.6% | max response (NIH3T3) -1.29% | outcome (HACAT [2]) | outcome (MCC-13) | outcome (MCC-26) | outcome (MKL-1) | outcome (MKL-2)

C[C@]1(Cn2ccnn2)[C@H](C(=O)O)N2C(=O)C[C@H]2S1(=O)=O
inactive: max response (CRL-7250) -1.81% | outcome (HEK293) | max response (HaCat [1]) -19.5% | max response (KB-3-1) 13.6% | max response (NIH3T3) -0.883% | outcome (HEK293T) | outcome (MCC-13) | outcome (MCC-26) | outcome (MKL-1) | outcome (MKL-2)
